{
  "source": "PubChem BioAssay AID743150",
  "about": "(Broad Institute, 2013)",
  "note": "Results with a measured potency or affinity are listed apart. A number with no mark means an inactive call. No rule for the calls is given here.",
  "data": [
    {"assay": "OVCAR4 cell viability loss – plate reader, dry powder, SA11, cytotoxicity control for PAX8 inhibitor project, dose response (AID 743150)", "details": "series mostly up to 35 µM; activity change, negative = cytotoxicity: at the top concentration", "values": [
      {"smiles": "CCSCCc1nnc(NC(=O)Nc2cccc(C(F)(F)F)c2)s1", "activity change, negative = cytotoxicity": "5.07% [at 50 µM]"},
      {"smiles": "CCCC#Cc1ccc([C@@H]2[C@@H](C#N)N(C(=O)C3CCCCC3)[C@H]2CO)cc1", "activity change, negative = cytotoxicity": "7.79%"},
      {"smiles": "N#C[C@H]1[C@H](c2ccc(C#CC3CCCC3)cc2)[C@@H](CO)N1C(=O)Nc1ccc(F)cc1", "activity change, negative = cytotoxicity": "-23.7%"},
      {"smiles": "O=C1/C(=C/c2ccccc2)SC(=S)N1CC(=O)N1CCCCC1c1cccnc1", "note": "(centres undefined)", "activity change, negative = cytotoxicity": "26.6% [at 50 µM]"},
      {"smiles": "Cc1ccc(S(=O)(=O)Nc2ccc3c(c2)nc(CCN2CCCC2)n3C)cc1", "activity change, negative = cytotoxicity": "-9.44% [at 50 µM]"},
      {"smiles": "O=C(NCCc1ccccc1)c1ccc2c(c1)OCCCO2", "activity change, negative = cytotoxicity": "-11.5% [at 50 µM]"},
      {"smiles": "O=C(C[C@@H]1C[C@H]2c3cc(NS(=O)(=O)c4ccc(F)cc4)ccc3O[C@H]2[C@H](CO)O1)NCc1ccc(Cl)cc1", "activity change, negative = cytotoxicity": "-45.6%"},
      {"smiles": "CC(C)c1cc(C(=O)OCC(=O)N2CCN(C(=O)c3ccco3)CC2)c(O)c(C(C)C)c1", "activity change, negative = cytotoxicity": "30.7% [at 50 µM]"},
      {"smiles": "N#C[C@H]1N[C@H](CO)[C@@H]1c1ccc(C#Cc2ccccc2F)cc1", "activity change, negative = cytotoxicity": "-6.58%"},
      {"smiles": "O=C(CN1C(=O)c2ccccc2S1(=O)=O)c1ccccc1Cl", "activity change, negative = cytotoxicity": "-13.4% [at 50 µM]"},
      {"smiles": "N#C[C@@H]1[C@@H](c2ccc(C3=CCCCC3)cc2)[C@@H](CO)N1C(=O)NC1CCCCC1", "activity change, negative = cytotoxicity": "6.62%"},
      {"smiles": "CC1(C)CC(=O)c2sc(NC(=O)CCS(=O)(=O)c3ccccc3)nc2C1", "activity change, negative = cytotoxicity": "-33.8% [at 50 µM]"},
      {"smiles": "C[C@H](CO)N1C[C@H](C)[C@@H](CN(C)Cc2ccc(C(F)(F)F)cc2)Oc2ccc(NS(=O)(=O)c3ccc(Cl)cc3)cc2CC1=O", "activity change, negative = cytotoxicity": "-35.6%"},
      {"smiles": "C[C@H]1CN([C@@H](C)CO)C(=O)CCCn2nncc2CO[C@@H]1CN(C)C(=O)Nc1ccc(-c2cccs2)cc1", "activity change, negative = cytotoxicity": "32.7%"}
    ]}
  ]
}
